Screens: PubChem BioAssay, several laboratories
A selection: hits, their analogues and other compounds. The true share with any hit is near 0.97%.
TLR9-MyD88 inh = TLR9-MyD88 interaction inhibition; inhibition, % at 4.98 µM; AID 504734; CHO BLA complementation TLR9-MyD88, CCF4 FRET ratio; hit rate 0.21% among 340,000; Q9NR96+Q99836;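 active = inhibition above the mean over all tested compounds plus 3 SD, cut at about 21% in these data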;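 note: 0% = DMSO only wells and 100% = clavulanate BLA inhibitor control wells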
B2AR ag = agonists of human beta-2 adrenergic receptor inducing internalization; Am2.2-beta2AR cells, FAP receptor internalization, flow cytometry; P07550; hit rate 0.43% among 340,000; response, % (concentration not given with the values);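 active = response above a set limit, near 3 SD of response in nonfluorescent compounds, cut at about 42% in these data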
Bfl-1 A1 inh = inhibitors of the anti-apoptotic protein A1, read as caspase activation; MEF A1-2A-BIM cells, Caspase-Glo 3/7 luminescence, 3 h; percent of clofoctol response, vehicle zero; caspase activation, % (concentration not given with the values); hit rate 0.066% among 330,000; AID 2462;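 active = over half of replicate activation scores above 10%, or exactly half above 10 with the replicate mean above 10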
TLR4 MyD88 comp = TLR4-MyD88 interaction inhibition in cells; O00206+Q99836; HeLa CL3-4 TLR4/MyD88 BLA complementation, FRET ratio; inhibition, % at 8.4 µM; hit rate 0.18% among 200,000; in the data active = inhibition above about 25%;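 note: 0% = vehicle and 100% = reference inhibitor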
NOD2 RIPK2 PPI = NOD2-RIPK2 protein interaction inhibition | hit rate 0.38% among 360,000 | O43353 | inhibition, % at 4.98 µM | CHO BLA complementation NOD2-RIPK2, CCF4 ratio | AID 624267; in the data active = inhibition above about 21%;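 note: 0% = vehicle only and 100% = reference blocker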
NTR1 ag = activates human neurotensin receptor 1 | P30989 | NTR1-U2OS beta-arrestin-GFP spot imaging, agonist mode | hit rate 0.17% among 330,000 | AID 493036 | activation, % at 20 µM;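 active = activation at or above 40% of the spot to cytoplasm intensity ratio, with at least 20 cells analyzed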;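 note: 0% = DMSO without peptide and 100% = 100 nM NTR1 peptide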
Target sequence (P30989 whole entry, looked up): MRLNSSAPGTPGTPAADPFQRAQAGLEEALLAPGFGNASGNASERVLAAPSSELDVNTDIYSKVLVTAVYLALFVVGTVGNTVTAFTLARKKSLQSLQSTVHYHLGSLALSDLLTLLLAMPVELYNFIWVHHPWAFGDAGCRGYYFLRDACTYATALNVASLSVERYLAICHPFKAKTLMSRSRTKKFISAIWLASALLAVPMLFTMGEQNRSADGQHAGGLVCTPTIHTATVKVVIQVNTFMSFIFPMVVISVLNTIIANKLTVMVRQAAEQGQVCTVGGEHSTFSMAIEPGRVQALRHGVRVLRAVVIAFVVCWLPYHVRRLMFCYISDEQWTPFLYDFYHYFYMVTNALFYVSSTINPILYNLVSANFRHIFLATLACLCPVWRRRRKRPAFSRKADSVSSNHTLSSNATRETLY
B2AR ag CP1 = activates human beta-2 adrenergic receptor; Am2.2-beta2AR cells, FAP surface receptor, flow cytometry; hits give low values; percent response (surface receptor), % at 10 µM; shares compounds with B2AR ag; hit rate 25% among 1,100;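 active = surface receptor percent response at or below 58%, roughly 3 SD from nonfluorescent compounds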
FAP fluor counter = fluorescence artifact in beta-2AR agonist FAP counterscreen | 1,100 tested, under 10 active | AID 588765 | Am2.2 cells, FAP fluorogen flow cytometry; hits give low values | calls only at 10 µM | shares compounds with B2AR ag;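 active = percent response below a set limit in fluorescence channel 1 and below 50% in channel 8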
NOD2-RIPK2 conf = confirmation of human NOD2-RIPK2 interaction inhibitors; inhibition, % at 4.98 µM; CHO cells, NOD2-RIPK2 BLA complementation, CCF4 FRET; hit rate 70% among 1,200; shares compounds with NOD2 RIPK2 PPI;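 active = mean inhibition across replicates above a set limit taken from the earlier primary screen, cut at about 21% in these data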;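 note: 0% = DMSO-only wells and the high end = clavulanate BLA-blocked wells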
BLA counter = hits BLA reporter in NOD2-RIPK2 inhibitor counterscreen; hit rate 57% among 1,200; CHO BLA reporter, CCF4 FRET ratio; inhibition, % at 4.98 µM; shares compounds with NOD2 RIPK2 PPI; AID 624371;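 active = mean inhibition above the low-control mean inhibition plus three low-control SD, cut at about 11% in these data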;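 note: 0% = DMSO only wells and 100% = clavulanate high control wells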
Numbers without * were called inactive; i = inactive; ? = inconclusive; · = not tested or not shown; + = active, no number; ! = not active in a repeat.

SMILES	TLR9-MyD88 inh	B2AR ag	Bfl-1 A1 inh	TLR4 MyD88 comp	NOD2 RIPK2 PPI	NTR1 ag	B2AR ag CP1	FAP fluor counter	others
CCC(C)Sc1cccc(-c2nc3ccc(C)cn3c2NCc2ccccc2)c1 (stereo not given)	7	16	0	·	4	14	·	·
CN(C(=O)c1ccc2c(Cl)c3c(nc2c1)CCC3)c1ccccc1	3	4	·	-5	-5	3	·	·
O=C(O)c1cccnc1Oc1ccccc1	-3	3	1	4	-10	1	·	·
O=C(O)c1cccc(N2C(=O)C=CC2=O)c1	-2	·	·	·	-11	·	·	·
Cn1c(N2CCN(c3ccccn3)CC2)nc2c1c(=O)n(Cc1ccccc1Cl)c(=O)n2C	-10	-9	1	0	-13	1	·	·
COc1ccc(CNCCC(c2ccc(F)cc2)c2ccc(OC(C)C)cc2)cc1OC (stereo not given)	-10	32	0	·	-4	26	·	·
Cc1ccc(SCc2[nH]nc3c2C2(C(=O)Nc4ccc([N+](=O)[O-])cc42)C(C#N)=C(N)O3)cc1 (stereo not given)	0	84*	1	10	4	2	113	i
COc1ccc(N2CCN(C(=O)CN(C)S(=O)(=O)c3cc(C)ccc3OC)CC2)cc1	-8	4	0	-13	6	0	91	i
C=C(C)C(=O)Nc1cccc(C2=NOC3(C2)C[C@@H](C(N)=O)N(C(=O)CCCCC)C3)c1 (stereo not given in full)	-5	-9	0	·	·	1	·	·
CC(=O)/C(=N\Nc1ccccc1)Sc1cccc2cccnc12	2	-8	1	-12	8	6	·	·
Cc1cccc(-n2c3nc(=O)[nH]c(=O)c-3cc3c(C)nn(-c4ccccc4)c32)c1	·	·	0	-1	·	2	·	·
CC[C@@H](C)[C@H](NC(=O)OC(C)(C)C)c1nnc(S(=O)(=O)Cc2cc(C)ccc2C)o1	-2	11	-1	11	59*	-1	·	·	NOD2-RIPK2 conf=53*;BLA counter=-4
Cc1ccc(Cl)cc1N1CCN(C(=O)Cc2c(C(=O)O)[nH]c3ccc(Cl)cc23)CC1	6	75*	1	-27	-8	0	113	i
CC1(C)Cc2c(c(-c3ccco3)nc3sc4c(NCC5CCCO5)ncnc4c23)CO1 (stereo not given)	1	83*	0	-3	-2	9	10*	i
CCNC(=S)N1CCN(c2ccccc2OCC)CC1	12	5	0	0	-7	0	·	·
C=CCn1c(SCc2ccc(OC)cc2)nnc1-c1cccnc1	-2	1	0	-6	-1	0	·	·
Cc1nc(N2CCN(C)CC2)c2sc(=S)n(-c3ccccc3)c2n1	4	-1	0	-14	4	4	·	·
O=C(Nc1nc(-c2ccco2)cs1)c1ccccc1	0	43*	0	6	-10	-1	119	i
CCOC(=O)c1c(NC(=O)COc2ccccc2C#N)sc2c1CC(C)(C)NC2(C)C	-3	5	-1	·	-5	-2	·	·
COC(=O)Nc1ccc(S(=O)(=O)N2CCCc3cccc(O)c32)cc1	6	52*	1	-7	7	2	82	i
O=C(COC(=O)c1ccccc1C(=O)c1ccc(Cl)c([N+](=O)[O-])c1)NC1CC1	14	43*	0	18	49*	-1	68	i	NOD2-RIPK2 conf=56*;BLA counter=9
CN(C)CC(C(=O)c1ccccc1)c1ccccc1 (stereo not given)	-3	56*	-1	23	23*	2	82	i	NOD2-RIPK2 conf=13;BLA counter=-2
Cc1cc(N2CCN(C)CC2)ccc1NC(=O)c1c2c(nc3ccccc13)CCN(Cc1ccccc1)C2	-59	51*	0	-16	34*	20	11*	+	NOD2-RIPK2 conf=47*;BLA counter=9
CC(C)(C)C(=O)Nc1ccccc1N1CCN(c2ccc(F)cc2)CC1	5	67*	0	·	-9	4	105	i
CCCCN(C(=O)c1ccc(NC(=O)C(C)C)cc1)c1ccccc1	-1	95*	0	2	-1	-1	20*	i
SMILES	TLR9-MyD88 inh	B2AR ag	Bfl-1 A1 inh	TLR4 MyD88 comp	NOD2 RIPK2 PPI	NTR1 ag	B2AR ag CP1	FAP fluor counter	others
COC(=O)c1cc(C)sc1NC(=O)c1ccco1	-15	-2	0	·	-11	1	·	·
CCc1ccc(C(C)NC(=O)c2cccs2)cc1 (stereo not given)	11	6	0	·	2	0	·	·
O=C(Nc1cccc(-c2nc3cccnc3s2)c1)C1c2ccccc2Oc2ccccc21	-9	74*	·	-3	-2	-1	44*	i
CCCNC(=O)c1ccc2c(=O)c(O)c(-c3ccc(Cl)c([N+](=O)[O-])c3)[nH]c2c1	4	0	?	·	-13	-3	·	·
Cc1cc(C)cc(NC(=O)CNC(c2ccccc2)c2ccccc2)c1	-14	-1	-1	·	-5	6	·	·
CC(=O)c1cccc(S(=O)(=O)N2CCCC(c3nc(-c4ccc(C)o4)no3)C2)c1 (stereo not given)	-3	54*	-1	7	-8	-1	80	i
COc1cccc(-c2nc(-c3ccc(NC(=O)c4cccnc4)cc3)no2)c1	-1	12	0	-3	-6	2	·	·
COc1cc2c(cc1OC)C(=O)N1[C@H]3c4cc(Cl)ccc4OC[C@@H]3[C@H](c3ccccc3)[C@]1(C)C(=O)N2	-7	8	0	·	-2	0	·	·
COc1ccccc1Nc1nc(NCc2ccco2)c2ccccc2n1	·	8	0	·	2	3	125	i
CC(NCc1ccc(OCc2ccc(Cl)cc2)cc1)C(O)c1ccccc1 (stereo not given)	-2	79*	-1	5	23*	32	87	i	NOD2-RIPK2 conf=20;BLA counter=9
CC(C)Cn1nc(NS(=O)(=O)c2ccccc2)c2cc3ccccc3nc21	2	1	2	7	-14	-2	127	i
Cc1ccc(-n2c(C)nn(Cc3ccc([N+](=O)[O-])cc3)c2=O)cc1	-3	-2	1	9	-19	0	·	·
CN1C[C@@H]2[C@@H]3C(=O)N(C)C(=O)[C@@H]3[C@](C)(C1=O)N2C(=O)c1ccc(F)cc1	-6	-4	·	·	-9	·	·	·
COc1cccc(/C=N/n2cnc3ccccc32)c1OC	3	-3	-2	-10	-4	0	·	·
